# Records with an inconclusive call do not appear. Calls of active or inactive are those of the source. Unless noted, calls come from the whole dose curve; as a rule, active = well fitted curve in the direction sought with a large enough effect; inconclusive = small, poorly fitted or top-dose-only effect, or another doubt; inactive = no such curve, though single readings can be large; an effect the other way counts as inactive or inconclusive.
# Assays:
# [1] = P-glycoprotein substrates identified in KB-8-5-11 adenocarcinoma cell line, qHTS therapeutic library screen (AID 1346987); note: % is set by controls: 0 for no effect and ±100 for the full control effect; nearly all actives have a fitted effect of over 65% in size
# In short: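 Compounds are pinned in dose-response onto KB-8-5-11 cells (500 cells/well, colchicine-free medium) and left 72 h at 37 degree C. CellTiter-Glo luminescence then yields AC50 values.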
# [2] = target: Catechol O-methyltransferase (Homo sapiens) (UniProt P21964); test: Confirmatory Screen for Target Class Profiling of Small Molecule Inhibitors of Methyltransferases (AID 1745852; calls by dose curve; for activity change, negative = inhibition: % is set by controls: 0 for no effect and ±100 for the full control effect); details: MTase-Glo luminescence, SAH detection, recombinant enzyme; measured here: COMT max response; stronger effect = lower value
# Chain of Catechol O-methyltransferase (Homo sapiens) (P21964 whole entry, looked up): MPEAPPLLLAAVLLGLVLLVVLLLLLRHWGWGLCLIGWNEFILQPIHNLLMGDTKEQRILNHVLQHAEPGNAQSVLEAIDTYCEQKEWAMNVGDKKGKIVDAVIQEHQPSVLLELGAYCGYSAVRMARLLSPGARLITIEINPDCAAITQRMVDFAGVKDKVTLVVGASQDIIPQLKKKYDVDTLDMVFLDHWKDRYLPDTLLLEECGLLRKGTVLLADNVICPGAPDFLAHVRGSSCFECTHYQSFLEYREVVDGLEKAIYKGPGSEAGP
# [3] = target: Guanidinoacetate N-methyltransferase (Homo sapiens) (UniProt Q14353); test: as above; details: activity change, negative = inhibition: at 57.3 µM (top of the series) unless noted
# [4] = target: Nicotinamide N-methyltransferase (Homo sapiens) (UniProt P40261); test: as above; details: MTase-Glo luminescence, SAH detection, recombinant enzyme; measured here: NNMT max response; stronger effect = lower value
# Chain of Nicotinamide N-methyltransferase (Homo sapiens) (P40261 whole entry, looked up): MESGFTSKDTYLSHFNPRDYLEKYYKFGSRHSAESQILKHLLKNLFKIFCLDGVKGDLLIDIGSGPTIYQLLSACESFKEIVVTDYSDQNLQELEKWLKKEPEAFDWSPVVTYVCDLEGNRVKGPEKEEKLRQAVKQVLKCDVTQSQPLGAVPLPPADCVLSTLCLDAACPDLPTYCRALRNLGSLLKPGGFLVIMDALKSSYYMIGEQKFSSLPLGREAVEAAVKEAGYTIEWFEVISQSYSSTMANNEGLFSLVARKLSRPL
# [5] = target: Phenylethanolamine N-methyltransferase (Homo sapiens) (UniProt P11086); test: as above; details: MTase-Glo luminescence, SAH detection, recombinant enzyme; measured here: PNMT max response; stronger effect = lower value
# Chain of Phenylethanolamine N-methyltransferase (Homo sapiens) (P11086 whole entry, looked up): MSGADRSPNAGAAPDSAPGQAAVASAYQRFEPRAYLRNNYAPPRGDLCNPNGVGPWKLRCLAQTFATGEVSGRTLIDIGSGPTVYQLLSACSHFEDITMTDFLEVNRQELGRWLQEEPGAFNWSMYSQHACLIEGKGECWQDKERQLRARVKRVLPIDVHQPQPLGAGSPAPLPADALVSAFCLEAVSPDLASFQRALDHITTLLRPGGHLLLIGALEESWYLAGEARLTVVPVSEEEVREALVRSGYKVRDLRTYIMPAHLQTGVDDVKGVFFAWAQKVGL
# [6] = target: Tyrosine-protein kinase Yes (Homo sapiens) (UniProt P07947); test: qHTS for small molecule inhibitors of Yes1 kinase: Primary Screen (AID 686947); note: potency is the fitted concentration of half-maximal effect; nearly all actives have a fitted effect of over 60% in size
# Chain of Tyrosine-protein kinase Yes (Homo sapiens) (P07947 whole entry, looked up): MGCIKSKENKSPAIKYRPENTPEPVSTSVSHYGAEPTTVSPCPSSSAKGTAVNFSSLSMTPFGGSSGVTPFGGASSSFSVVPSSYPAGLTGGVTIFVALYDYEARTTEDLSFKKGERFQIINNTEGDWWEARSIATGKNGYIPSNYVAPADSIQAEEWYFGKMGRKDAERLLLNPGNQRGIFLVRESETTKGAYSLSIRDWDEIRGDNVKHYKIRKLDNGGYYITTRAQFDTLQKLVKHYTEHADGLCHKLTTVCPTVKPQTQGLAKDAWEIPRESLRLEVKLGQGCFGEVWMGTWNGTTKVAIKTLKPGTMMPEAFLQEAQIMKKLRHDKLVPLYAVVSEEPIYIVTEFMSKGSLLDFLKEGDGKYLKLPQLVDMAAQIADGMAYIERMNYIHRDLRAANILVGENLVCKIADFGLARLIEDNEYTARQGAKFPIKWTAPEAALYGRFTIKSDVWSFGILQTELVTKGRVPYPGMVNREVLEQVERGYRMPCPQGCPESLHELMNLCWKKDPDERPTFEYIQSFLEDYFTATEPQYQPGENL
# In short: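 ADP-Glo luminescence reports ADP formed by 4 nM Yes1 phosphorylating poly(E4Y) (0.3 mg/mL) with 0.1 mM ATP for 60 min at room temperature, following 20 min compound preincubation; normalised between DMSO wells with and without enzyme.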
# [7] = qHTS for small molecule inhibitors of Yes1 kinase: Counter Assay (AID 686950);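 note: no kinase present so only ADP-Glo detection of a fixed ADP amount is tested; luminescence from ADP-Glo reporting ADP in a fixed ATP and ADP mixture; 0% = DMSO wells with ATP plus ADP and -100% = ATP-only wells without ADP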
# In short: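 ADP-Glo luminescence read after a 60 min room-temperature incubation of compound with an ATP/ADP mix (0.08 mM/0.02 mM) and no kinase, following a 20 min compound preincubation. Signal scaled between ATP+ADP (max) and 0.1 mM ATP-only (min) wells; Tris pH 7.5, Mg2+, DTT.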
# [8] = target: Glutathione peroxidase 1 (Homo sapiens) (UniProt P07203); test: Primary qHTS Assay for Inhibitors of Recombinant Selenoprotein Glutathione Peroxidase 1 (GPX1) (AID 1845191); note: nearly all actives have a fitted effect of over 65% in size
# Chain of Glutathione peroxidase 1 (Homo sapiens) (P07203 whole entry, looked up): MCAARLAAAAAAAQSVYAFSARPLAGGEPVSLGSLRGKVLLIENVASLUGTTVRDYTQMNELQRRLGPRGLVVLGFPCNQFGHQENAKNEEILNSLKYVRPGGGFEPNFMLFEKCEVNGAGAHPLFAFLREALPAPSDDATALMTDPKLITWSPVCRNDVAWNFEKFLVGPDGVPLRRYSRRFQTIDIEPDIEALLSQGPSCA
# In short: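 NADPH consumption tracked by fluorescence at 340/450 nm between t=0 and t=15 min, room temperature. Final mix: 10 nM GPX1, 100 nM glutathione reductase, 1 mM GSH, 0.5 mM NADPH, 0.5 mM cumene hydroperoxide, 0.01% BSA; 30 min compound–enzyme preincubation.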
Compound,Potency [1],activity [2] [%],"activity change, negative = inhibition [3] [%]",activity [4] [%],activity [5] [%],Potency [6],outcome [7],Potency [8]
O=C1NC(=O)/C(=C\c2ccc3c(c2)OC(F)(F)O3)S1,inactive,-3.87,-2.97,-7.77,-2.73,–,–,–
NS(=O)(=O)c1cccc(N=Cc2c(O)[nH]c3ccccc23)c1,inactive,–,–,–,–,10.4 µM (active),inactive,inactive

# — PubChem BioAssay (NCATS)
